# Source: PubChem BioAssay (National Center for Advancing Translational Sciences (NCATS))
# Sampled rows, rich in hits. Any-hit rate of the full collection: about 0.87%.
# EPAC2 antagonist: qHTS for Antagonist of cAMP-regulated guanine nucleotide exchange factor 2 (EPAC2): primary screen; Rap guanine nucleotide exchange factor 4 (Homo sapiens), Q8WZA2; EPAC2 GEF exchange of Rap1B-BODIPY-GDP, fluorescence; Potency, µM (top dose mostly 114 µM), for inactives: at the highest dose activity, negative = inhibition, most hits filed as inhibitors; 0.18% of 360,000 active; active means well fitted curve in the direction sought with a large enough effect; inconclusive means small, poorly fitted or top-dose-only effect, or another doubt; inactive means no such curve, though single readings can be large; an effect the other way counts as inactive or inconclusive; further: potency means the concentration at half of the fitted maximal effect; on the % scale 0 is the no-effect control and ±100 the full control effect; nearly all actives have a fitted effect of over 45% in size
# FBPA coupling cs: qHTS Assay for Inhibitors of Fructose-1,6-bisphosphate Aldolase from Giardia Lamblia: Coupling assay counterscreen; AID 2472, 2010; 0.67% of 290,000 active; coupling enzyme system counterscreen, AmpLite Red fluorescence; activity change, negative = inhibition, % at 58.2 µM, hits read low; in the data active means activity change below about -30%; further: on the % scale 0 is the no-effect control and ±100 the full control effect
#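 Counterscreen of the coupled detection system alone, without aldolase: glyceraldehyde-3-phosphate coupling enzymes plus AmpLite Red readout. Compounds at 57.5 uM final, 10 min RT preincubation, 20 min RT reaction, fluorescence 525/598 nm.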
# EPAC1 antagonist: qHTS for Antagonist of cAMP-regulated guanine nucleotide exchange factor 3 (EPAC1): primary screen; EPAC1 GEF assay, Rap1b-BODIPY-GDP exchange fluorescence; 0.14% of 360,000 active; Potency, µM (titrated, usually from 115 µM), for inactives: at the highest dose activity change, negative = inhibition, actives largely listed as inhibitors; Rap guanine nucleotide exchange factor 3 (Homo sapiens), O95398; active means well fitted curve in the direction sought with a large enough effect; inconclusive means small, poorly fitted or top-dose-only effect, or another doubt; inactive means no such curve, though single readings can be large; an effect the other way counts as inactive or inconclusive;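 further: potency means the concentration at half of the fitted maximal effect; plate controls were vehicle for no effect and positive control for full effect; nearly all actives have a fitted effect of over 50% in size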
# EPAC1 ag: qHTS for Agonist of cAMP-regulated guanine nucleotide exchange factor 3 (EPAC1): primary screen | Rap guanine nucleotide exchange factor 3 (Homo sapiens), O95398 | EPAC1 agonist qHTS, biochemical assay; response scale: 100% = response to 6.5 mM cAMP | Potency, µM (series often up to 154 µM), for inactives: at the highest dose activation, actives largely listed as activators | 0.073% of 360,000 active | AID 720707, 2013; active means well fitted curve in the direction sought with a large enough effect; inconclusive means small, poorly fitted or top-dose-only effect, or another doubt; inactive means no such curve, though single readings can be large; an effect the other way counts as inactive or inconclusive; further: potency means the concentration at half of the fitted maximal effect; nearly all actives have a fitted effect of over 60% in size
#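 Nucleotide exchange by EPAC1 (100 nM) on Rap1B–BODIPY-GDP (250 nM) in the presence of 50 uM GDP is tracked fluorescently at 480/540 nm over 30 min. Signals are normalized to a 6.5 mM cAMP control.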
# USP1-UAF1 inh: Inhibitors of USP1/UAF1: Primary Screen | Ubiquitin carboxyl-terminal hydrolase 1 (Homo sapiens), O94782 | recombinant USP1/UAF1, Ub-Rhodamine cleavage fluorescence | Potency, µM (top dose mostly 57.1 µM), inactives show at the top dose activity change, negative = inhibition, actives largely listed as inhibitors | 0.23% of 390,000 active | AID 743255, 2014; active means well fitted curve in the direction sought with a large enough effect; inconclusive means small, poorly fitted or top-dose-only effect, or another doubt; inactive means no such curve, though single readings can be large; an effect the other way counts as inactive or inconclusive; further: potency means the concentration at half of the fitted maximal effect; on the % scale 0 is the no-effect control and ±100 the full control effect; nearly all actives have a fitted effect of over 60% in size
#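 High-throughput fluorogenic screen: 1nM USP1/UAF1 complex, Ub-Rho substrate 150nM final, 50mM HEPES pH 7.8 with 0.5mM EDTA, 0.1 mg/ml BSA, 1mM TCEP and 0.01% Tween-20.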
# EPAC2 agonist: qHTS for Agonist of cAMP-regulated guanine nucleotide exchange factor 4 (EPAC2): primary screen. Rap guanine nucleotide exchange factor 4 (Homo sapiens), Q8WZA2. Potency, µM (titrated, usually from 154 µM), inactives show at the top dose activation, most hits filed as activators. EPAC2 activation, biochemical qHTS; response scale: 100% = 6.5 mM cAMP response. 0.079% of 360,000 active; active means well fitted curve in the direction sought with a large enough effect; inconclusive means small, poorly fitted or top-dose-only effect, or another doubt; inactive means no such curve, though single readings can be large; an effect the other way counts as inactive or inconclusive; further: potency means the concentration at half of the fitted maximal effect; nearly all actives have a fitted effect of over 50% in size
#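 Nucleotide exchange monitored as fluorescence drop when BODIPY-GDP leaves Rap1B. Reaction: 100 nM EPAC2, 250 nM RAP1B-BODIPY-GDP, 50 uM GDP, room temperature, kinetic read over 30 min. Activity expressed relative to 6.5 mM cAMP.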
# Casp1 catalase: Concentration-Response Counterscreen for Redox Active Inhibitors of Caspase-1: Catalase | shares compounds with FBPA coupling cs | AID 888, 2007 | 30 tested, under 10 active | Potency, µM (titrated, usually from 57.5 µM), for the others: top-dose activity change, negative = inhibition, hits mostly inhibitors | caspase-1 Ac-WEHD-AFC fluorescence rate, catalase buffer
# CASP1 inh CRC: Confirmation Concentration-Response Assay for Allosteric/Competitive Inhibitors of Caspase-1 | purified caspase-1, fluorogenic substrate cleavage | shares compounds with FBPA coupling cs | AID 896, 2007 | 20% of 60 active | Potency, µM (doses to about 57.5 µM), without a hit: top-dose activity change, negative = inhibition, most hits filed as inhibitors
# CASP7 inh CRC: Confirmation Concentration-Response Assay for Allosteric/Competitive Inhibitors of Caspase-7 | recombinant caspase-7, fluorogenic substrate cleavage | AID 897, 2007 | Potency, µM (highest dose often 57.5 µM), for inactives: at the top dose activity change, negative = inhibition, actives largely listed as inhibitors | 60 tested, under 10 active | shares compounds with FBPA coupling cs; active means well fitted inhibition curve with a large enough effect in the main read-out, with a control signal flat, not every such curve was filed as active; inconclusive means small, poorly fitted or top-dose-only effect, or a change in a side signal; inactive means no such curve, though single readings can be large or run the other way
# Casp7 cysteine: Concentration-Response Counterscreen for Redox Active Inhibitors of Caspase-7: Cysteine; AID 908, 2007; 60 tested, under 10 active; shares compounds with FBPA coupling cs; caspase-7 enzyme with cysteine, fluorogenic substrate, redox counterscreen; Potency, µM (series often up to 57.5 µM), for inactives: at the top dose activity change, negative = inhibition, hits mostly inhibitors
# CASP7 redox cat: Concentration-Response Counterscreen for Redox Active Inhibitors of Caspase-7: Catalase; Caspase-7 Ac-DEVD-AFC fluorescence rate, catalase buffer; AID 909, 2007; Potency, µM (titrated, usually from 57.5 µM), for the others: at the highest dose activity, negative = inhibition, hits mostly inhibitors; 30 tested, under 10 active; shares compounds with FBPA coupling cs
# Casp1 cysteine: Concentration-Response Counterscreen for Redox Active Inhibitors of Caspase-1: Cysteine; shares compounds with FBPA coupling cs; recombinant caspase-1, fluorogenic substrate, cysteine buffer; Potency, µM (doses to about 57.5 µM), inactives show at the top dose activity change, negative = inhibition, usual class: inhibitors; 60 tested, under 10 active
# * marks the source's active call; other numbers are inactive results; ? = inconclusive; / = no result given. Unless noted, the call rests on the fitted dose curve; in most records, active means well fitted inhibition curve with a large enough effect in the main read-out, with a control signal flat; inconclusive means small, poorly fitted or top-dose-only effect, or a change in a side signal; inactive means no such curve, though single readings can be large or run the other way.
SMILES,EPAC2 antagonist,FBPA coupling cs,EPAC1 antagonist,EPAC1 ag,USP1-UAF1 inh,EPAC2 agonist,Casp1 catalase,CASP1 inh CRC,CASP7 inh CRC,Casp7 cysteine,CASP7 redox cat,Casp1 cysteine
COc1ccc(/C=N\NC(=O)c2cc(O)c(O)c(O)c2)cc1CN1CCN(c2ccc(F)cc2)CC1,-15%,-6,-21%,2%,-4%,-11%,/,/,/,/,/,/
COc1ccc(NC(=O)CCC(=O)N2CCOCC2)c([N+](=O)[O-])c1,-4%,/,6%,5%,-20%,7%,/,/,/,/,/,/
O=C(c1ccc(Cl)c(Cl)c1)N(Cc1ccco1)c1ccc(O)cc1,-11%,6,-10%,6%,-18%,8%,-10%,-3%,?,?,32µM*,8%
Cc1ccc(NC(=O)N2CCC(c3nc4c(nnn4Cc4cccc(Cl)c4)c(=O)[nH]3)CC2)cc1,-3%,1,-2%,0%,-27%,1%,/,-10%,?,?,/,3%
CCc1cccc(NC(=O)Cn2c(=O)n(-c3cccc(Cl)c3)c(=O)c3c2c2cc(C)ccc2n3C)c1,/,/,/,/,-20%,/,/,/,/,/,/,/
CCc1ccc(CNc2ccc(O)cc2)cc1,15%,-58*,8.9µM*,0%,28µM*,9%,/,-5%,-3%,-4%,/,9%
Cc1c2cnn(-c3ccccc3)c(=O)c2c(C)n1CC(=O)NCc1ccc(Cl)cc1,/,/,/,/,-21%,/,/,/,/,/,/,/
COc1ccc(/C=C2/SC(=O)N(NS(=O)(=O)c3ccccc3)C2=S)cc1OC,-8%,7,-12%,1%,-5%,7%,/,/,/,/,/,/
O=C(Nc1nnc(C2CC2)s1)c1cc(S(=O)(=O)N2CCCCC2)ccc1N1CCOCC1,3%,1,-3%,4%,-24%,13%,/,/,/,/,/,/
CC(NC(=O)Cn1c(NCCO)nc2ccccc21)C1CC2CCC1C2 (stereo not given),-1%,-2,-1%,-1%,-3%,6%,/,/,/,/,/,/
COc1cc(N[C@@H](C)CCCN)c2ncccc2c1,/,-33*,/,/,/,/,/,-42%,-20%,-7%,/,-5%
O=C1Cc2ccccc2C(=O)N1CCc1ccccc1,3%,-47*,?,-9%,5.6µM*,6%,/,6.3µM*,10µM*,-3%,/,-1%
COc1ccc(Br)cc1CNc1ccc(O)cc1,-12%,-63*,?,11%,?,9%,1%,-2%,-1%,3%,-5%,8%
N#Cc1ccsc1NC(=O)C1CCN(C(=O)c2ccc(F)cc2)CC1,-4%,/,13%,0%,-24%,6%,/,/,/,/,/,/
NC(=S)N/N=C/c1cccc(O)c1O,1%,-30,-21%,2%,-12%,4%,/,/,/,/,/,/
O=C(CN(C(=O)Cn1nnc(-c2cccs2)n1)c1ccc2c(c1)OCCO2)NCc1ccccc1,-3%,-5,8%,10%,?,-5%,/,/,/,/,/,/
CC(C)c1ccc(C2NC(=O)NC3=C2CCc2ccccc23)cc1 (stereo not given),0%,-10,-9%,0%,-7%,-11%,/,/,/,/,/,/
O=C(COC(=O)c1cc(-c2ccco2)nc2ccccc12)NCc1ccc2c(c1)OCO2,9%,2,24%,-1%,-6%,4%,?,?,?,-12%,-21%,?
CCn1c(/C=C/N(C(C)=O)c2ccccc2)[n+](CC)c2ccc(Cl)cc21,12%,5,0%,1%,-14%,2%,/,/,/,/,/,/
Cc1ccc(N2C(=O)[C@@H]3[C@H](C2=O)C2c4ccccc4C=CN2[C@@H]3C(=O)c2ccco2)cc1 (stereo not given in full),-8%,-41*,-9%,5%,16µM*,-7%,/,25µM*,-94%,-7%,/,?
Cc1cc(O)c(-c2n[nH]c3c2C(c2cccc(O)c2)N(Cc2cccnc2)C3=O)cc1Cl (stereo not given),-9%,3,1%,8%,-10%,9%,/,-7%,-25%,-30%,/,15%
Cc1ccc(N2C(=O)[C@@H]3[C@H](C2=O)C2c4ccccc4C=CN2[C@@H]3C(=O)c2ccco2)c(C)c1 (stereo not given in full),-5%,-42*,?,4%,4µM*,11%,32µM*,25µM*,?,-6%,-29%,-17%
O=c1c(-c2ccc(F)cc2)nc2cnc(Oc3cccc(Cl)c3)nc2n1C1CC1,/,0,/,/,/,/,/,/,/,/,/,/
CSCCC(c1nc2ccccc2[nH]1)n1c(C)nc2ccccc21 (stereo not given),0%,/,-17%,6%,/,6%,/,/,/,/,/,/
